The full data set covers some 8,800 targets. This sample favours those with a hit. About 0.5% of all pairs of compound and target were hits.
What was measured:
Assay in all cases: log2 fold change, soluble protein after heating vs DMSO (PISA); higher = thermal stabilisation; K562 lysate, 10 uM; active = over 0.2 and 3.5 SD of the protein, either way, in both replicates (recomputed)
[1] = compound: C1=CC=C(C=C1)[C@H](COC2=CC3=C(C=C2)NC(=O)N3)NC(=O)C4=CC=CN(C4=O)CC5=CC(=C(C=C5)F)F
Method in brief: (§1)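 K562 pellets were dounce-homogenised in PBS pH 7.4 with 1 mM MgCl2, and the crude extract at 1 mg/mL protein was treated with 10 μM compound for 30 min. Aliquots were heated for 3 min across 48°C-58°C, pooled, and brought to 0.5% NP-40 at 4°C; soluble protein was the supernatant after 21,000xg for 90 min. Soluble protein was quantified by TMTpro 16plex LC-MS/MS with channel sums equalised, and reported as log2 fold change in thermal stability against DMSO controls, with values from duplicates.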

[2] = compound: CC1=C(SC2=C1C(=N[C@H](C3=NN=C(N32)C)CC(=O)N)C4=CC=C(C=C4)Cl)C
Method in brief: as §1

[3] = compound: CC1=C2C(=CC=C1)N=C(N(C2=O)C3=CC=CC=C3C)CN4C=NC5=C(N=CN=C54)N
Method in brief: as §1

[4] = compound: Cc1sc2c(c1C)C(c1ccc(Cl)cc1)=N[C@@H](CC(=O)OC(C)(C)C)c1nnc(C)n1-2
Method in brief: as §1

[5] = compound: c1ccc([C@@H]2C[C@H]2NC2CCNCC2)cc1
Method in brief: as §1

Measured: log2 fold change

PTMA (UniProt P06454)
Chain of UniProt P06454 (P06454 whole entry, looked up): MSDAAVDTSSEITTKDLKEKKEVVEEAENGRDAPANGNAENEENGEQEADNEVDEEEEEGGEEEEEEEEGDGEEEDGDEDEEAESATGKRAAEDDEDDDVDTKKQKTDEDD
inactive: [1] 0.015 | [2] 0.018 | [3] 0.01 | [4] -0.004 | [5] 0.241

PPFIA2 (UniProt O75334)
Chain of UniProt O75334 (O75334 whole entry, looked up): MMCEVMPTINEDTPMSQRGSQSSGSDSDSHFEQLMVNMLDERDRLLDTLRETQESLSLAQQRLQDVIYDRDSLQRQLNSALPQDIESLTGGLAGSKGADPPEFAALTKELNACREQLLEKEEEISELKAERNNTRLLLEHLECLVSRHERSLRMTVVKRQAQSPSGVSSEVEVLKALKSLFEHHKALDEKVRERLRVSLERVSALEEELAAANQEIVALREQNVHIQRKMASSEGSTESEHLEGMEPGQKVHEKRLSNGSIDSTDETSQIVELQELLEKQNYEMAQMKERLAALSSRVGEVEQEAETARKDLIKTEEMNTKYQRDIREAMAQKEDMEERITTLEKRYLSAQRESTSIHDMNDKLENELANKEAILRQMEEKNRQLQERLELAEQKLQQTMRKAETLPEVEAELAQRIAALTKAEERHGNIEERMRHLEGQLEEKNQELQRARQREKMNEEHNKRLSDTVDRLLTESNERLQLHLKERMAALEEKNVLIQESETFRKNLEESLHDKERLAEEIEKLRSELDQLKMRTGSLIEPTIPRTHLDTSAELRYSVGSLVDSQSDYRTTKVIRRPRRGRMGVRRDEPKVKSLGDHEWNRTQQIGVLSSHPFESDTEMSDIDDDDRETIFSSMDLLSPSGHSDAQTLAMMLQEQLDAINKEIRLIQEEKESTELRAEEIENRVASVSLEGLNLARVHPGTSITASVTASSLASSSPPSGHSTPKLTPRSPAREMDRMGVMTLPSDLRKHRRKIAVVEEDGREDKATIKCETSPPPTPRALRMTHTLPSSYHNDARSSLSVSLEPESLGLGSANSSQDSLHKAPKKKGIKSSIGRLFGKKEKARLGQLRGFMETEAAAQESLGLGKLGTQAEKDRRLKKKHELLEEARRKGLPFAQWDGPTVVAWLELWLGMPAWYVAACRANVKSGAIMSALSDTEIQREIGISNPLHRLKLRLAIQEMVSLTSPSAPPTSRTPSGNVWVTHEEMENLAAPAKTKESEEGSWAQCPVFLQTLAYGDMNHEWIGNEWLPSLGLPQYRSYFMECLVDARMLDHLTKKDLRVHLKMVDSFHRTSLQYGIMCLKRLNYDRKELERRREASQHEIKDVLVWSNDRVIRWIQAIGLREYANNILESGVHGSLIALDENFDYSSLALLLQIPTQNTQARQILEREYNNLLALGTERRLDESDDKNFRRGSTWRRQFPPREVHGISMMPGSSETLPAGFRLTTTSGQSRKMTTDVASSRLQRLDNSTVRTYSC
inactive: [1] 0.022 | [2] 0.041 | [3] 0.003 | [4] -0.016 | [5] -0.132

PPP3CA isoform 2 (UniProt Q08209)
inactive: [1] -0.026 | [2] -0.115 | [3] -0.017 | [4] 0.004 | [5] 0.043

PMPCA (UniProt Q10713)
Chain of UniProt Q10713 (Q10713 whole entry, looked up): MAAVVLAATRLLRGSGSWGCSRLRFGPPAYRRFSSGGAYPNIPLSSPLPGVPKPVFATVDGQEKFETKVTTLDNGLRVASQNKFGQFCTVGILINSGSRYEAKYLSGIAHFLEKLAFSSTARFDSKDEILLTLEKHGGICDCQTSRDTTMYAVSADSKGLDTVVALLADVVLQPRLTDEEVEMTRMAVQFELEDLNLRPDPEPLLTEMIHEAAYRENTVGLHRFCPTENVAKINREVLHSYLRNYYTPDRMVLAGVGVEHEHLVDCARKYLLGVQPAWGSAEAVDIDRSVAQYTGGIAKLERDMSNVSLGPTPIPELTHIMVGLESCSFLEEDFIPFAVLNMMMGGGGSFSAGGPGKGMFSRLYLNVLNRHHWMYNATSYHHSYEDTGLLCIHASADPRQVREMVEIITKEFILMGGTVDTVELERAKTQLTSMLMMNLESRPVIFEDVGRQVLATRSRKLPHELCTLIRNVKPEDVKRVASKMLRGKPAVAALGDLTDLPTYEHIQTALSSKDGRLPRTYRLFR
inactive: [1] 0.019 | [2] 0.031 | [3] 0.028 | [4] -0.013 | [5] -0.012

PMS2 (UniProt P54278)
inactive: [1] -0.021 | [2] 0.005 | [3] 0.024 | [4] -0.031 | [5] 0.039

PFAS (UniProt O15067)
Chain of UniProt O15067 (O15067 whole entry, looked up): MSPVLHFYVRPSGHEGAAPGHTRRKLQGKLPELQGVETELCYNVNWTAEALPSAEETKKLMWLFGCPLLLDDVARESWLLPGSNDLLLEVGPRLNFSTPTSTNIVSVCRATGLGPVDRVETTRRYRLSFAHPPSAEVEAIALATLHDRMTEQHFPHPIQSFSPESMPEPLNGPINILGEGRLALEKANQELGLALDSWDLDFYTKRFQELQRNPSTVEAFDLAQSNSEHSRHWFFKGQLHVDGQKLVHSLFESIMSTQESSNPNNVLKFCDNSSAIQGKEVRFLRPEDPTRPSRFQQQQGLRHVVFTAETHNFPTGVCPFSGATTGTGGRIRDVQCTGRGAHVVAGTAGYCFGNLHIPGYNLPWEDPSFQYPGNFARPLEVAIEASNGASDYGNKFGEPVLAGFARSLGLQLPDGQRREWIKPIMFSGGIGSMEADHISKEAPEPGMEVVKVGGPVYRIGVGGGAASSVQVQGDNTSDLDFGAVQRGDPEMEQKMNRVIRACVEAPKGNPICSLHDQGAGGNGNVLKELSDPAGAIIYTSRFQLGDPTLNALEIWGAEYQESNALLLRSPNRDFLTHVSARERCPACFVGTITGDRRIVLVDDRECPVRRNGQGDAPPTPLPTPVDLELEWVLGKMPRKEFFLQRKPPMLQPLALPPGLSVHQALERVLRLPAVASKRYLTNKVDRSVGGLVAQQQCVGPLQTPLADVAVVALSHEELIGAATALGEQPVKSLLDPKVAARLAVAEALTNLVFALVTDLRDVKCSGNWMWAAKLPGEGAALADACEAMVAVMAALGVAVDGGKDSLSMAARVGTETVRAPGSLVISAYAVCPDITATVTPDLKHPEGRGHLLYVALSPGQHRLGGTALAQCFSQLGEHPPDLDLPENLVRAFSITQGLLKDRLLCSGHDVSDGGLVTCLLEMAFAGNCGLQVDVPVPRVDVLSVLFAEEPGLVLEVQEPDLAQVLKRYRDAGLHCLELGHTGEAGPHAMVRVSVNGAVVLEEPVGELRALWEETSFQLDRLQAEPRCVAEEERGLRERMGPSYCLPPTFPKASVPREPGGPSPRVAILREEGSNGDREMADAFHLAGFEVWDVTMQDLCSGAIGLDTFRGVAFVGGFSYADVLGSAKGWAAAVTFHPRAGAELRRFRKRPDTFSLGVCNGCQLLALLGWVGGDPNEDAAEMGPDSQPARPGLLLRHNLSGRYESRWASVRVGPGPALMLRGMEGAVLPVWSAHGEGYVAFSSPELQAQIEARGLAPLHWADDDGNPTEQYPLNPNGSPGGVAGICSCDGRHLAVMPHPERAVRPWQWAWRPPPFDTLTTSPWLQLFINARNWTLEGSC
inactive: [1] 0.007 | [2] 0.017 | [3] 0.02 | [4] 0.042 | [5] 0.023

POLR2F (UniProt P61218)
inactive: [1] 0.013 | [2] -0.105 | [3] -0.163 | [4] 0.381 | [5] 0.359

PMS1 (UniProt P54277)
Chain of UniProt P54277 (P54277 whole entry, looked up): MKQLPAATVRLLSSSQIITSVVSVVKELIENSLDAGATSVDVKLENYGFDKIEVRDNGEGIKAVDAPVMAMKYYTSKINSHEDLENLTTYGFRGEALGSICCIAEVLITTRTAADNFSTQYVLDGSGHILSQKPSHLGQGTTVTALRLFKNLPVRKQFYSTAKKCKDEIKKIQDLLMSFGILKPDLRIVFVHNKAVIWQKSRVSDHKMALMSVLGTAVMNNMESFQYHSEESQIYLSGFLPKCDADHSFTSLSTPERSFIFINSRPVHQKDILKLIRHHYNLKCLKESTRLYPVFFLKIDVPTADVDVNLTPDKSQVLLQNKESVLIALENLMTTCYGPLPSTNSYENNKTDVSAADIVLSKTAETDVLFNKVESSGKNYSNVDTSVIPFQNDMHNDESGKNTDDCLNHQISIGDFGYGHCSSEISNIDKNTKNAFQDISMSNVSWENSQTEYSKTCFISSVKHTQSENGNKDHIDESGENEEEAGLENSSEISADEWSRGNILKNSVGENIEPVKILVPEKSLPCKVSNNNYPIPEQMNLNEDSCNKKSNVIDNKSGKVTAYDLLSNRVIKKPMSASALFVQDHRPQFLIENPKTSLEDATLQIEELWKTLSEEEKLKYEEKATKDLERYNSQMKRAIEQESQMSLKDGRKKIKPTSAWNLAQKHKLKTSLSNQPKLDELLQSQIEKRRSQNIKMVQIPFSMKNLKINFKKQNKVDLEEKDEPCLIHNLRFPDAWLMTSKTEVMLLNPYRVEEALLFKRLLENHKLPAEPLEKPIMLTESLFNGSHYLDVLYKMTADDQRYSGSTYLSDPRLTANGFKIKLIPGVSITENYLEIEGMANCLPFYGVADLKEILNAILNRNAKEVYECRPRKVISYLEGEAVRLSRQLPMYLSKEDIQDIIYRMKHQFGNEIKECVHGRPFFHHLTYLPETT
inactive: [1] -0.011 | [2] -0.056 | [3] 0 | [4] -0.06 | [5] -0.006

PEX2 (UniProt P28328)
Chain of UniProt P28328 (P28328 whole entry, looked up): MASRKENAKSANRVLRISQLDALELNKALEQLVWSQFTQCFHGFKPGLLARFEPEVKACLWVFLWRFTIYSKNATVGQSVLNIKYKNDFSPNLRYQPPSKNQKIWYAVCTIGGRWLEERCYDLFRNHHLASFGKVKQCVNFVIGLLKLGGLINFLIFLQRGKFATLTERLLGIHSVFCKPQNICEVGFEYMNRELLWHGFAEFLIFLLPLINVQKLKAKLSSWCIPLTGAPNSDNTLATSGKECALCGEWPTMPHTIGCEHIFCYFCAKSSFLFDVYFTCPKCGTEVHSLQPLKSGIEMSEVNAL
inactive: [1] -0.243 | [2] 0.053 | [3] -0.048 | [4] 0.116 | [5] -0.365
